Assay results published in PubChem BioAssay AID1159580 (chemical genetic matrix, 2015).
Screen size: about 5,500 compounds; about 2,000 (36%) were called active. Not shown: some 18% with an inconclusive outcome. Rule as the data show it: active = normalized growth mostly below about 0.91 (no sharp cut-off); inconclusive = no clear call, values can overlap the other calls; inactive = mostly above about 0.92. Some of the results follow.

Assay: chemical genetic growth profiling, strain panel (AID 1159580);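 also: tested at 20 µM; growth read once vehicle control cultures reached saturation at 30 °C; 1 = growth at the plate median or of vehicle wells; lower values mean less growth of the strain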
Conditions: S. cerevisiae deletion strains, growth OD

Measured: normalized growth

C=C(C)C1Cc2c(ccc(C(=O)O)c2O)O1 (stereo not given)
inactive: locus YBR021W, strain FUR4, hits give low values 0.931 | locus YBR229C, strain ROT2, hits give low values 0.984 | locus YCL029C, strain bik1, hits give low values 0.979 | locus YDL035C, strain GPR1, hits give low values 1.03 | locus YDL074C, strain BRE1, hits give low values 1.02 | locus YDL101C, strain DUN1, hits give low values 1.02 | locus YDL134C, strain PPH21, hits give low values 1.03 | locus YDL192W, strain arf1, hits give low values 0.965 | locus YDR101C, strain arx1, hits give low values 0.954 | locus YDR162C, strain NBP2, hits give low values 1.03 | locus YDR318W, strain mcm21, hits give low values 0.963 | locus YDR388W, hits give low values 0.953 | locus YDR502C, strain sam2, hits give low values 0.979 | locus YEL061C, strain CIN8, hits give low values 0.991 | locus YER110C, hits give low values 0.944 | locus YER155C, strain BEM2, hits give low values 0.946 | locus YER167W, strain BCK2, hits give low values 1 | locus YGL078C, strain dbp3, hits give low values 0.932 | locus YGL086W, strain mad1, hits give low values 0.982 | locus YGL248W, strain PDE1, hits give low values 1 | locus YGR135W, strain pre9, hits give low values 0.969 | locus YGR252W, strain gcn5, hits give low values 0.871 | locus YHR030C, strain SLT2, hits give low values 0.982 | locus YHR079C, strain IRE1 (second series), hits give low values 0.948 | locus YHR094C, strain hxt1, hits give low values 0.944 | locus YHR129C, strain ARP1, hits give low values 0.993 | locus YHR200W, strain rpn10, hits give low values 0.958 | locus YIL066C, strain RNR3, hits give low values 1.03 | locus YIL073C, strain SPO22, hits give low values 1.05 | locus YIR030C, strain dcg1, hits give low values 0.957 | locus YJL095W, strain BCK1, hits give low values 1.04 | locus YJL134W, strain LCB3, hits give low values 0.979 | locus YJL168C, strain set2, hits give low values 0.946 | locus YJL187C, strain SWE1 (second series), hits give low values 1.02 | locus YJR043C, strain POL32, hits give low values 1.02 | locus YJR075W, strain HOC1, hits give low values 1.01 | locus YKL085W, strain MDH1 (second series), hits give low values 0.931 | locus YKL085W, strain MDH1, hits give low values 0.931 | locus YKL190W, strain CNB1, hits give low values 0.998 | locus YKR001C, strain vps1, hits give low values 0.901 | locus YLR039C, strain RIC1, hits give low values 1.07 | locus YLR058C, strain SHM2, hits give low values 1 | locus YLR102C, strain apc9, hits give low values 0.942 | locus YLR262C, strain YPT6, hits give low values 1.08 | locus YLR268W, strain sec22, hits give low values 0.99 | locus YLR330W, strain CHS5, hits give low values 0.976 | locus YLR342W, strain FKS1 (second series), hits give low values 0.998 | locus YLR371W, strain rom2, hits give low values 0.957 | locus YLR418C, strain cdc73, hits give low values 0.957 | locus YML016C, strain PPZ1, hits give low values 0.987 | locus YML032C, strain rad52, hits give low values 0.988 | locus YML124C, strain tub3, hits give low values 0.957 | locus YMR078C, strain ctf18, hits give low values 0.923 | locus YMR223W, strain ubp8, hits give low values 0.98 | locus YMR307W, strain GAS1, hits give low values 0.972 | locus YNL067W, strain RPL9B, hits give low values 1.01 | locus YNL233W, strain BNI4, hits give low values 1.01 | locus YNL250W, strain rad50, hits give low values 0.911 | locus YNL307C, strain MCK1, hits give low values 0.95 | locus YNL322C, strain KRE1, hits give low values 0.993 | locus YNR052C, strain pop2, hits give low values 0.971 | locus YOL012C, strain htz1 1.06 | locus YOL147C, strain pex11, hits give low values 0.955 | locus YOR061W, strain CKA2, hits give low values 0.995 | locus YOR069W, strain VPS5, hits give low values 0.99 | locus YOR136W, strain idh2, hits give low values 0.985 | locus YOR144C, strain elg1, hits give low values 0.948 | locus YOR184W, strain ser1, hits give low values 0.989 | locus YOR316C, strain cot1, hits give low values 0.939 | locus YPR119W, strain clb2, hits give low values 0.943 | locus YPR141C, strain kar3, hits give low values 0.918 | locus YPR163C, strain tif3, hits give low values 0.968 | locus YPR167C, strain met16, hits give low values 0.963 | strain wtn01, hits give low values 0.972
active: locus YDL185W, strain tfp1, hits give low values 0.86 | locus YIL125W, strain kgd1, hits give low values 0.91 | locus YKL009W, strain mrt4, hits give low values 0.865 | locus YKL068W, hits give low values 0.91 | locus YNL271C, strain bni1, hits give low values 0.9 | locus YNL298W, strain CLA4, hits give low values 0.795
